Source: PubChem (National Center for Advancing Translational Sciences (NCATS))
Most compounds without a hit are left out; they make up all but 6.9% or so of the library.
Vif-A3G inh: blocks the Vif interaction with human APOBEC3G; AID 602310; Q9HC16; Potency, µM (top dose mostly 46.1 µM), without a hit: at the top dose activity, negative = active, most hits filed as inhibitors; 0.076% of 410,000 active; HeLa A3G-eYFP + Vif (tagged APOBEC3G with the HIV-1 protein that degrades it), YFP fluorescence, overnight; also: potency is read from the fitted curve at half-maximal effect; % is scaled to controls: 0 for no effect and ±100 for the full control effect; nearly all actives have a fitted effect of over 60% in size
Target sequence (Q9HC16 whole entry, looked up): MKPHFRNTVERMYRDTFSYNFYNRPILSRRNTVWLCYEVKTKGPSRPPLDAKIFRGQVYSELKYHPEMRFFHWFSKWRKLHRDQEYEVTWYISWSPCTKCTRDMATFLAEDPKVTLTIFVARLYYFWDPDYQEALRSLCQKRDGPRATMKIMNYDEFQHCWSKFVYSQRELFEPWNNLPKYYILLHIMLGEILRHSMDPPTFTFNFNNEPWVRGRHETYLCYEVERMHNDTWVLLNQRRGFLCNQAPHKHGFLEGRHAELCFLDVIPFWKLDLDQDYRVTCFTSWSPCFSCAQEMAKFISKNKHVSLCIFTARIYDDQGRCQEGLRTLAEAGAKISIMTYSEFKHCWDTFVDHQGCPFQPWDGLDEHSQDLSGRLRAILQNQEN
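HeLa cells stably expressing Vif and C-terminally eYFP-tagged A3G, seeded overnight at 37 deg C, then exposed to compound by pintool overnight at 37 deg C. Rise in yellow fluorescence (Ex 488/Em 500-530, Acumen) marks blocked Vif-driven A3G degradation.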
SW480 rereplic: induces DNA re-replication in SW480 colon adenocarcinoma cells | Potency, µM (titrated, usually from 46.1 µM), inactives show at the highest dose re-replication activation, most hits filed as activators | SW480 DNA re-replication, Hoechst DNA content imaging, 48 h | 1.8% of 340,000 active; also: potency is read from the fitted curve at half-maximal effect; % of control where 0% means no effect; nearly all actives have a fitted effect of over 55% in size
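Quantitative HTS format with DMSO vehicle controls; 48 hr drug incubation at 37 C, then 40 min Hoechst staining and scanning imager measurement at 405 nm excitation.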
Giardia killer: kills Giardia lamblia | activity change, % at 7.66 µM, hits read low | 0.15% of 340,000 active | Giardia lamblia trophozoite viability; in the data active = activity change below about -80%; inconclusive = between about -30% and that limit;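 also: parasites exposed to compound for two days anaerobically before the ATP read; % is scaled to controls: 0 for no effect and ±100 for the full control effect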
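Giardia lamblia trophozoites (100 cells/well) were incubated with compounds for 48 h at 37 deg C under anaerobic conditions. Viability was read as ATP content by one-step luminescence after 15-30 min at room temperature.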
Vif-A3F inh: Vif-A3F binding inhibition; HeLa A3F-eYFP + Vif (tagged APOBEC3F with the HIV-1 protein that degrades it), YFP fluorescence increase; Potency, µM (highest dose often 46.1 µM), without a hit: top-dose activity, negative = active; 0.2% of 390,000 active; AID 602313; also: potency is read from the fitted curve at half-maximal effect; % of control where 0% means no effect; nearly all actives have a fitted effect of over 65% in size
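HeLa cells stably expressing Vif plus C-terminally eYFP-tagged A3F were seeded, incubated overnight at 37 deg C, dosed with compound, incubated overnight again at 37 deg C. Yellow fluorescence (Ex 488/Em 500-530) reported blocked Vif-mediated A3F-eYFP degradation.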
IL1B secr inh: blocks inflammasome-driven IL-1 beta release; 4.7% of 360,000 active; activity change, % at 57.5 µM; THP-1 LPS/ATP IL-1B secretion, AlphaLISA, 16 h; stronger effect = lower value; AID 743279; in the data active = activity change below about -50%; inconclusive = mostly about -30% to -49%; also: % is scaled to controls: 0 for no effect and ±100 for the full control effect
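THP-1 cells pretreated 1 hr with compounds (up to 57.5 uM final), then stimulated with LPS (250 ng/mL final) plus ATP (1.25 mM final); secreted IL-1B measured by AlphaLISA after 16 hr, decreased signal indicating inhibition.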
MCF10A rerep: induces DNA re-replication in MCF 10a normal breast cells | Potency, µM (doses to about 46.1 µM), inactives show at the top dose activity, positive = re-replication, actives largely listed as activators | MCF 10A DNA re-replication, Hoechst nuclear intensity, 48 h | 2.9% of 350,000 active | AID 624296; also: potency is read from the fitted curve at half-maximal effect; % of control where 0% means no effect; nearly all actives have a fitted effect of over 50% in size
Active calls of the source: *; ? = inconclusive; . = no result given; [ ] = another dose, or the depositor's remark. Unless noted, calls follow the shape of the dose curve; as a rule, active = well fitted curve in the direction sought with a large enough effect; inconclusive = small, poorly fitted or top-dose-only effect, or another doubt; inactive = no such curve, though single readings can be large; an effect the other way counts as inactive or inconclusive.

SMILES	Vif-A3G inh	SW480 rereplic	Giardia killer	Vif-A3F inh	IL1B secr inh	MCF10A rerep
COc1ccccc1CNc1ccc2c(c1)CCC2	?	6%	2	?	-60*	-1%
COc1ccc(S(=O)(=O)N(C)C[C@H]2Oc3c(NC(=O)Nc4ccc(C(F)(F)F)cc4)cccc3C(=O)N([C@H](C)CO)C[C@@H]2C)cc1	-15%	25%	8	0%	-61*	?
COc1ccc(-n2nc(C(=O)N(C)c3cc(C)ccc3C)c3c4ccccc4n(C)c3c2=O)cc1Cl	1%	.	.	-2%	.	.
Cc1c(C(=O)N2CCN(c3ccc(C(F)(F)F)cn3)CC2)oc2ccccc12	6%	-6%	10	-6%	26	23µM*
O=S(=O)(c1cnc(Cl)c(Cl)c1)N1CCc2ccccc21	?	7%	2	-25%	-65*	?
O=C(c1ccc(Cl)cc1)c1c[nH]c(C(=O)C(Cl)(Cl)Cl)c1	-13%	18%	10	-17%	-112*	?
Cc1ccc2scc(N3CCCCC3C)c(=O)c2c1 (centres undefined)	-3%	.	.	3%	.	.
Clc1ccc(CNCC2CCCO2)c(Cl)c1 (centres undefined)	-1%	-4%	1	9%	3	0%
Cc1ccc(/C=C2/CNC/C(=C/c3ccc(C)cc3)C2=O)cc1	?	4.6µM*	-9	?	-106*	?
CC1CCC(NC(=O)c2ccc3c(c2)N(Cc2cccc(F)c2)C(=O)c2ccccc2S3)CC1 (centres undefined)	3%	.	.	-10%	.	.
CCCCc1cc(=O)oc2cc(C)c3c(C)coc3c12	-4%	.	.	-7%	.	.
COc1ccc(/C=C/C(=O)O)cc1	3%	-33%	7	-1%	5	?
S=C(NCc1ccco1)Nc1cccc(Cl)c1	2%	?	10	-2%	0	12%
O=[N+]([O-])c1cc(S(=O)(=O)N2CCOCC2)ccc1NS(=O)(=O)c1ccccc1	2%	3%	?	6%	-83*	16%
Nc1c2c(nc3ccccc13)N(c1ccccc1)CC2	0%	0%	1	7%	-9	-5%
CC(C)=CCC/C(C)=C/Cc1c(O)ccc(C(=O)/C=C/c2ccc(O)cc2)c1O	-1%	?	-15	6%	-80*	-33%
COc1cccc(/C=C/C(=O)Nc2ccc3c(c2)OCCO3)c1OC	1%	-6%	?	1%	-78*	7%
c1ccc2oc(-c3csc(NCC4CCCO4)n3)cc2c1 (centres undefined)	-5%	-2%	14	10%	-26	?
Cc1ccccc1NC(=O)c1sc2nc3n(c(=O)c2c1C)N=C(c1ccccc1)CS3	-2%	.	.	-2%	.	.
CN1CCN(c2ccccc2NC(=O)c2ccc(OCc3ccccc3)cc2)CC1	-1%	?	-8	0%	-55*	11%
CN1CCCCc2c1nc1ccccc1c2N (tested in a mixture with another compound)	-4%	-13%	8	-1%	8	6%
NC(N)=NS(=O)(=O)c1ccc(N/C=C/C(=O)c2ccc(Cl)c(Cl)c2)cc1	1%	15µM*	-17	?	-15	?
CCCCN(C)CCNC(=O)c1cc2c(-c3ccccc3F)nn(C)c2s1	4%	-1%	5	1%	-97*	5%
CCN(CC)S(=O)(=O)c1ccc(C(=O)Nc2ccc(Cc3ccncc3)cc2)cc1	6%	6%	-2	8%	-83*	?
Cc1cc(C(Br)(Br)Br)nc2ccccc12	-17%	.	.	.	.	.
SMILES	Vif-A3G inh	SW480 rereplic	Giardia killer	Vif-A3F inh	IL1B secr inh	MCF10A rerep
CN1CCN(c2ncnc3c2ncn3[C@H]2CN(Cc3ccccc3)C[C@@H](CO)O2)CC1	-1%	.	.	.	-8	.
Cc1cccc2cc(C#N)c(SCC(=O)N3CC(=O)Nc4ccccc43)nc12	?	7.3µM*	-2	?	74	0.65µM*
Cc1cccc(NC(=O)c2ccc3c(c2)CCN3S(=O)(=O)c2ccccc2)c1C	4%	.	.	-14%	.	.
CCS(=O)(=O)N1CCC(C(=O)NCCCOC)CC1	0%	15µM*	3	-3%	17	?
CCn1c2ccccc2c2cnc(N=CN(C)C)c(C#N)c21	0%	0%	-13	2%	-9	3%
COCCNc1c2c(nc3c(-c4ccccc4)c(C)nn13)CCCC2	2%	4%	8	0%	-24	24%
COc1cccc(NC(=O)Nc2nnc(Cc3ccccc3F)s2)c1	-13%	5%	11	-7%	17	15µM*
COc1cc2ccccc2cc1C(=O)N(CCN(C)C)c1nc2c(C)cccc2s1	1%	?	-4	4%	-61*	0%
O=C1C2C(c3ccccc3)CC=CC2C(c2cccc([N+](=O)[O-])c2)N1Cc1ccccc1 (centres undefined)	0%	.	17	.	.	.
CCCCn1c(SCC(=O)c2cc(OC)ccc2OC)nc2cc(S(N)(=O)=O)ccc21	0%	-3%	5	2%	20	6%
C=CCOc1ccccc1CN1CCC(Cc2ccccc2)CC1	-1%	17%	-6	1%	-86*	15%
COc1cc(S(=O)(=O)N(Cc2ccco2)C2CCCC2)ccc1-n1cnnn1	0%	0%	12	-7%	11	10%
COc1ccc2c(C(=O)NCc3ccc4c(c3)OCO4)c(-c3ccc(S(C)(=O)=O)cc3)sc2c1	-30%	3.7µM*	24	-9%	49	118%
CCCn1nc(NC(=O)c2ccco2)c2cc3ccccc3nc21	-8%	18µM*	3	2%	-4	16µM*
COC(=O)N1C(=O)[C@](c2ccc(OC)cc2)(C(C)C)N1C(=O)OC	-7%	?	-10	8%	-92*	?
CC12CCC(=O)N1C(C(=O)Nc1ccc(Cl)c(Cl)c1)CS2 (centres undefined)	-1%	-357%	9	5%	-50*	12%
CCOC(=O)c1c(NC(=O)CSc2cn(CCNC(=O)c3ccccc3OC)c3ccccc23)sc2c1CCCC2	1%	.	.	-4%	.	.
CCCCN1CCCC1C(=O)Nc1c(C)cc(C)cc1C (centres undefined)	.	7%	.	.	.	6%
Cc1cc(=O)n2nc(N(C)CC(=O)NCc3cccc(Br)c3)sc2n1	4%	.	.	2%	.	.
Cc1ccc(C)c(N2CCN(C(=O)c3ccc4nc(-c5ccco5)c(-c5ccco5)nc4c3)CC2)c1	3%	18µM*	15	1%	?	?
Cc1ccc(-c2csc(N(CC3CCCO3)C(=O)c3ccco3)n2)cc1 (centres undefined)	-17%	?	-12	1%	66	21µM*
COc1ccc(-c2cc(C(=O)Oc3cccc(C)c3C)c3ccccc3n2)cc1	-4%	.	.	-1%	.	.
